# Values quoted from earlier work, collected in PubChem BioAssay AID977611.
# Among all 3,900 compounds or so, about 3,900 (100%) were called active. Cut-off not given; nearly all actives show Kd up to about 4200 µM. The set was probably picked from earlier hits. Some of the results follow. Numbered stars: 1 amine (or outer) side, 2 acyl side, 3 side chain; on linkers, the order of the positions; unused ones are H or OH. Starred links: 1 amine or outer side, 2 acyl side, 3 side chain; linkers in the order of their positions; H or OH if unused. Where a SMILES comes first, the peptide text is derived from it. Non-standard residues stand in square brackets, D forms with d. Square brackets hold non-standard residues; d marks the D form. Residues, ends and D or L forms follow the SMILES beside them. Peptide text beside a SMILES is read from it. [ ]: non-standard residue; d: D form. X1 = O=C([C@H](Cc1ccc(O[P+](O)(O)O)cc1)N[*:1])[*:2]; Orn(CH(NH2)2) = NC(N)NCCC[C@H](N)C(=O)O; Pro(4,5-dehydro) = O=C(O)[C@@H]1CC=CN1
# Assay: PubChem AID 977611
# Conditions: PDB protein-ligand complexes, literature Kd
smiles,measurement,setting,value
CSCC[C@H](NC(=O)[C@@H]1CCCN1C(=O)[C@H](Cc1ccc(O)cc1)NC(=O)[C@@H](N)Cc1ccccc1)C(=O)N[C@@H](CC(C)C)C(=O)N[C@@H](CCCNC(N)N)C(=O)N[C@@H](Cc1ccc(O)cc1)C(=O)N[C@H](C(=O)N[C@@H](CC(N)=O)C(=O)NCC(=O)N1CCC[C@H]1C(=O)N1CCC[C@H]1C(=O)N1CCC[C@H]1C(=O)N[C@H](C(=O)O)[C@@H](C)O)[C@@H](C)O (H-FYPML[Orn(CH(NH2)2)]YTNGPPPT-OH),Kd,"protein: SUN domain-containing protein 2, PDB entry 4fi9",45.6 nM (active)
NC(N)NCCC[C@H](N)C(=O)N[C@@H](CO)C(=O)N[C@@H](Cc1ccccc1)C(=O)N[C@@H](CO[P+](O)(O)O)C(=O)N[C@@H](CCC(=O)O)C(=O)N1CCC[C@H]1C(=O)N[C@@H](Cc1ccccc1)C(=O)NCC(=O)O,Kd,"protein: 14-3-3 protein epsilon, PDB entry 3ual",1550 nM (active)
C[C@H](N)C(=O)N[C@@H](CS)C(=O)N[C@@H](CO[P+](O)(O)O)C(=O)N1CCC[C@H]1C(=O)N[C@@H](CCC(N)=O)C(=O)N[C@@H](Cc1ccccc1)C(=O)NCC(=O)O,Kd,"protein: Breast cancer type 1 susceptibility protein, PDB entry 4igk",28200 nM (active)
CSCC[C@H](NC(=O)[C@@H]1CCCN1C(=O)[C@H](CC(N)=O)NC(=O)[C@@H]1CCCN1C(=O)[C@H](Cc1cnc[nH]1)NC(=O)[C@@H](N)CC(C)C)C(=O)N[C@@H](Cc1ccc(O[P+](O)(O)O)cc1)C(=O)N[C@@H](C)C(=O)N[C@@H](CCCNC(N)N)C(=O)O (H-LHPNPM[X1]A[Orn(CH(NH2)2)]-OH),Kd,"protein: Protein Dok7(PH-PTB), PDB entry 3ml4",4700 nM (active)
CC[C@H](C)[C@H](NC(=O)[C@H](CCCNC(N)N)NC(=O)[C@H](CC(N)=O)NC(=O)[C@H](Cc1ccccc1)NC(=O)[C@@H](NC(=O)[C@@H]1CCCN1C(=O)[C@H](CC(C)C)NC(=O)[C@H](CCCNC(N)N)NC(=O)[C@@H](N)CCCNC(N)N)[C@@H](C)CC)C(=O)N[C@@H](CO)C(=O)N[C@H](C(=O)N[C@@H](CO)C(=O)O)C(C)C (H-[Orn(CH(NH2)2)][Orn(CH(NH2)2)]LPIFN[Orn(CH(NH2)2)]ISVS-OH),Kd,"protein: CCR4-NOT transcription complex subunit 1, PDB entry 4j8s",2000 nM (active)
CC(C)C[C@H](NC(=O)[C@H](CCCNC(N)N)NC(=O)[C@H](Cc1ccccc1)NC(=O)[C@@H](N)CC(C)C)C(=O)N[C@@H](CCCNC(N)N)C(=O)N[C@@H](Cc1c[nH]cn1)C(=O)N[C@@H](Cc1ccccc1)C(=O)N1CCC[C@H]1C(=O)N[C@@H](CS)C(=O)NCC(=O)N[C@@H](CC(N)=O)C(=O)N[C@H](C(=O)N[C@@H](CC(N)=O)C(=O)N[C@@H](Cc1ccc(O)cc1)C(=O)NCC(=O)N[C@@H](Cc1ccc(O)cc1)C(=O)N[C@@H](CCC(N)=O)C(=O)N[C@@H](CCC(N)=O)C(=O)N[C@@H](CCC(N)=O)C(=O)O)C(C)C (HELM PEPTIDE1{L.F.[NC(N)NCCC[C@H](N[*:1])C(=O)[*:2]].L.[NC(N)NCCC[C@H](N[*:1])C(=O)[*:2]].H.F.P.C.G.N.V.N.Y.G.Y.Q.Q.Q}$$$$V2.0),Kd,"protein: PTB domain of SNT-2, PDB entry 2kup",200 nM (active)
C[C@H](NC(=O)[C@H](CCC(=O)O)NC(=O)[C@@H]1CCCN1C(=O)[C@H](Cc1ccccc1)NC(=O)[C@@H](NC(=O)[C@@H]1CCCN1C(=O)[C@H](CO[P+](O)(O)O)NC(=O)[C@H](CCC(N)=O)NC(=O)[C@@H]1CCCN1)[C@@H](C)O)C(=O)NCC(=O)O,Kd,"protein: Breast cancer type 1 susceptibility protein(BRCA1), PDB entry 3coj",5200 nM (active)
CC(C)C[C@H](NC(=O)CNC(=O)[C@H](CC(N)=O)NC(=O)[C@@H](N)Cc1ccccc1)C(=O)N[C@H](C(=O)N[C@@H](CO[P+](O)(O)O)C(=O)N1CCC[C@H]1C(=O)N[C@@H](CCC(N)=O)C(=O)N[C@@H](CCCNC(N)N)C(=O)N[C@@H](CO[P+](O)(O)O)C(=O)O)[C@@H](C)O,Kd,"protein: Saccharomyces cerevisiae Skp1 and Cdc4 (263-744), PDB entry 3v7d",410 nM (active)
CC(C)[C@H](NC(=O)[C@@H]1CCCN1C(=O)[C@H](CO[P+](O)(O)O)NC(=O)[C@@H](N)CCCNC(N)N)C(=O)N[C@@H](Cc1ccccc1)C(=O)N[C@@H](CO)C(=O)O,Kd,"protein: Breast cancer type 1 susceptibility protein, PDB entry 4ifi",3340 nM (active)
CC(C)C[C@H](NC(=O)[C@H](CC(N)=O)NC(=O)[C@H](Cc1ccccc1)NC(=O)[C@@H](N)CO)C(=O)N[C@@H](C)C(=O)N1CCC[C@H]1C(=O)N[C@@H](CC(C)C)C(=O)NCC(=O)N[C@@H](CCCNC(N)N)C(=O)N[C@@H](CCCNC(N)N)C(=O)N[C@@H](CCCNC(N)N)C(=O)N[C@H](C(=O)N[C@@H](CCC(N)=O)C(=O)N[C@@H](CO)C(=O)N[C@@H](CCC(N)=O)C(=O)O)C(C)C (H-SFNLAPLG[Orn(CH(NH2)2)][Orn(CH(NH2)2)][Orn(CH(NH2)2)]VQSQ-OH),Kd,"protein: Telomeric repeat-binding factor 2(TRF2 TRFH domain), PDB entry 3bu8",120 nM (active)
"CC(C)C[C@H](NC(=O)[C@H](CC(C)C)NC(=O)[C@H](CCC(=O)O)NC(=O)[C@@H]1CC=CN1C(=O)[C@H](C)NC(=O)[C@@H]1CCCN1)C(=O)NCC(=O)O (H-PA[Pro(4,5-dehydro)]ELLG-OH)",Kd,"protein: anti-hinge rabbit antibody 2095-2, PDB entry 4o4y",15.5 nM (active)
CC[C@H](C)[C@H](NC(=O)[C@@H](NC(=O)[C@@H](N)CC(C)C)C(C)C)C(=O)N[C@@H](C)C(=O)NCC(=O)N[C@@H](CC(N)=O)C(=O)N1CCC[C@H]1C(=O)N[C@@H](C)C(=O)N[C@@H](Cc1ccc(O[P+](O)(O)O)cc1)C(=O)N[C@@H](CCCNC(N)N)C(=O)N[C@@H](CO)C(=O)O (H-LVIAGNPA[X1][Orn(CH(NH2)2)]S-OH),Kd,"protein: PTB domain of insulin receptor substrate-1(IRS-1), PDB entry 1irs",6000 nM (active)
O=C1O[C@H](CO)[C@@H](O[C@@H]2O[C@H](CO)[C@@H](O)[C@H](O)[C@@H]2O)[C@H](O)[C@@H]1O,Kd,"protein: ABC transporter substrate-binding protein MnBP3, PDB entry 4pft",2.3 nM (active)
C[C@H]1O[C@H](O[C@H]2[C@H](O)[C@@H](O)[C@@H](O[C@H]3[C@H](O)[C@@H](O)[C@@H](O)O[C@@H]3CO)O[C@@H]2CO)[C@H](O)[C@@H](O)[C@@H]1N[C@H]1CC(CO)[C@@H](O)[C@H](O)[C@H]1O (stereo partly specified),Kd,"protein: Carbohydrate ABC transporter substrate-binding protein, CUT1 family (TC 3.A.1.1.-) EUR_01830, PDB entry 4uac",288 nM (active)
C[C@@H]1O[C@@H](O)[C@H](O)[C@H](O)[C@H]1O[C@H]1O[C@H](CO)[C@@H](O)[C@H](O[C@H]2O[C@H](C)[C@@H](O)C[C@H]2O)[C@@H]1O[C@H]1O[C@H](CO)[C@H](O)[C@H](O[C@@H]2O[C@@H](C)[C@H](O[C@H]3O[C@H](CO)[C@@H](O)[C@H](O[C@H]4O[C@H](C)[C@@H](O)C[C@H]4O)[C@@H]3O[C@H]3O[C@H](CO)[C@H](O)[C@H](O)[C@H]3O)[C@@H](O)[C@H]2O)[C@H]1O,Kd,"protein: Bifunctional tail protein, PDB entry 3th0",75800 nM (active)
OC[C@H]1O[C@H](O[C@H]2[C@H](O)[C@@H](O)[C@@H](O[C@H]3[C@H](O)[C@@H](O)[C@@H](O[C@H]4[C@H](O)[C@@H](O)[C@@H](O)O[C@@H]4CO)O[C@@H]3CO)O[C@@H]2CO)[C@H](O)[C@@H](O)[C@@H]1O,Kd,"protein: Outer membrane protein SusF, PDB entry 4fe9",990000 nM (active)
